One may read the inhibition as the relative decrease from the control value, in per cent.

Protein-tyrosine kinase 6 (Homo sapiens), sequence (Q13882 whole entry, looked up): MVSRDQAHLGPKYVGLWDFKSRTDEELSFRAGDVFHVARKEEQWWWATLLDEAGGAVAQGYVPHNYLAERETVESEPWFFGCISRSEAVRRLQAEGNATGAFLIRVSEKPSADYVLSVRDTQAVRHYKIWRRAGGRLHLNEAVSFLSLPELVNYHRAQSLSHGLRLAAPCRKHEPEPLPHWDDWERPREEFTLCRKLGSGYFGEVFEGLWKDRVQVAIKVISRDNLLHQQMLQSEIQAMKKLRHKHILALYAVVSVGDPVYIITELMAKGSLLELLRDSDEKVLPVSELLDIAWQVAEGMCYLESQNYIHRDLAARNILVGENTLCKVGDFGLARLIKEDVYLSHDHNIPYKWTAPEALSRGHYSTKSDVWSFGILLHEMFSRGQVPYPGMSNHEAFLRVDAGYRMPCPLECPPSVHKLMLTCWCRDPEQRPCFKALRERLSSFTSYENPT

The first assay addresses Protein-tyrosine kinase 6 (Homo sapiens) (UniProt Q13882). To be noted: at 1 µM.
For `CNC(=O)c1cccc(C#Cc2cncnc2Nc2ccc(OCc3cccc(F)c3)c(Cl)c2)c1`, the inhibition was 2.87%.

On to `Fc1ccc(-c2cc(-c3c[nH]nc3-c3ccccn3)ccn2)cc1`, for which the inhibition was found to be 7.81%.

`CN1CCC(n2cnc(-c3ccc(F)cc3)c2-c2ccnc(Nc3ccccc3)n2)CC1`: the inhibition was determined as 13.2%.

As to `CCn1c(-c2nonc2N)nc2c(C#CC(C)(C)O)ncc(OC3CCNCC3)c21`, the inhibition worked out at 1.62%.

With `COc1cccc(-c2c[nH]c3c(N/N=C/c4ccncc4)ncnc23)c1`, the inhibition came out at 4.81%.

Turning to `Cc1ccc2c(-c3ccnc(Nc4ccccc4)n3)c(-c3ccc(F)cc3)nn2n1`, the inhibition amounted to 63.4%.

For the molecule `COC(=O)Nc1nc2ccc(Oc3ccc(NC(=O)Nc4cccc(Cl)c4)cc3)cc2[nH]1`, the inhibition was -0.38%.

With `COc1ccc(-c2cc(-c3c[nH]nc3-c3ccccn3)ccn2)cc1`, the inhibition was 7.25%.

`COc1cc(/C=N/Nc2ncnc3[nH]ncc23)ccc1O`: the inhibition was 30.3%.

Turning to `[O-][S+]1CCN(Cc2ccc(-c3ccc4ncnc(Nc5ccc(OCc6cccc(F)c6)c(Cl)c5)c4c3)o2)CC1`, the inhibition was 7.3%.

As for `CCNC(=O)O[C@H]1CN[C@H](C#Cc2cc3ncnc(Nc4ccc(OCc5cccc(F)c5)c(Cl)c4)c3s2)C1`, the inhibition stood at 5.56%.

As for `CC1=C(C(=O)Nc2cc(Cl)c3[nH]ncc3c2)C(c2ccc(C(F)(F)F)cc2)CC(=O)N1` (stereo not drawn), the inhibition came out at 10.3%.

Regarding `c1ccc(-c2nc3n(c2-c2ccc4c(c2)OCO4)CCC3)nc1`, the inhibition amounted to 2.26%.

In the case of `CCOc1ccc2c(-c3ccnc(Nc4cccc(C(F)(F)F)c4)n3)cnn2n1`, the inhibition came to 0.97%.

As to `CCN1CCC(CC(=O)Nc2n[nH]c3nnc(-c4cccc(F)c4F)cc23)CC1`, the inhibition was determined as 1.16%.

As to `COc1ccc2[nH]c3c4[nH]c5ccc(OC)cc5c4c4c(c3c2c1)C(=O)NC4=O`, the inhibition worked out at 19.6%.

For the molecule `COc1ccc(-c2oc3ncnc(N)c3c2-c2ccc(NC(=O)Nc3cc(C(F)(F)F)ccc3F)cc2)cc1`, the inhibition amounted to 25.4%.

Consider `Fc1cccc(COc2ccc(Nc3ncnc4sc(-c5ccco5)cc34)cc2Cl)c1`, for which the inhibition turned out to be 3.91%.

Turning to `COc1cc(N2CCN(C(C)C)CC2)ccc1Nc1nc(Nc2ccc(F)cc2C(N)=O)c2cc[nH]c2n1`, the inhibition is 31.2%.

For `CN(C)CCOc1ccc(-c2nc(-c3ccncc3)c(-c3ccc4c(c3)CC/C4=N\O)[nH]2)cc1`, the inhibition was 12.4%.

For the molecule `NC(=O)c1sc(-n2cnc3ccc(C(F)(F)F)cc32)cc1OCc1ccccc1Br`, the inhibition came out at 5.16%.

Turning to `Nc1nc(-c2cccc(Cl)c2)c(-c2ccc3ncccc3n2)s1`, the inhibition was found to be 10.6%.

For the molecule `CCCN1CCC(c2ccc(Nc3nc(Nc4cc(F)ccc4C(N)=O)c4cc[nH]c4n3)c(OC)c2)CC1`, the inhibition was 64.8%.

Take `CCn1cc(-c2ccnc3[nH]ccc23)c(-c2cccc(NC(=O)Nc3ccc(OCc4ccccc4)cc3)c2)n1`: the inhibition was 16.2%.

`NS(=O)(=O)c1ccc(Nc2ncc(-c3ccccc3)o2)cc1`: the inhibition amounted to 4.41%.

As for `CCCN(CCS(C)(=O)=O)Cc1ccc(-c2ccc3ncnc(Nc4ccc(OCc5cccc(F)c5)c(Cl)c4)c3c2)o1`, the inhibition was found to be 7.54%.

Turning to `CCN(CC)S(=O)(=O)c1ccc(OC)c(Nc2ncc(-c3ccccc3)o2)c1`, the inhibition turned out to be 3.3%.

Take `CS(=O)(=O)CCNCc1coc(-c2ccc3ncnc(Nc4ccc(OCc5ccccc5)cc4)c3c2)c1`: the inhibition turned out to be 10.9%.

For `N#Cc1c(NC(=O)CN2CCOCC2)sc2c1CCCC2`, the inhibition came to 6.1%.

Turning to `COc1cccc(-n2ncc3c(N/N=C/c4ccc(F)cc4)ncnc32)c1`, the inhibition was found to be 5.54%.

For the molecule `O=C(O[C@H]1CN[C@H](C#Cc2cc3ncnc(Nc4ccc(Cc5ccccc5)cc4)c3s2)C1)N1CCOCC1`, the inhibition was 18.2%.

For `COc1cc2c(cc1Nc1nc(Nc3ccsc3C(N)=O)c3cc[nH]c3n1)N(C(=O)CN(C)C)CCC2(C)C`, the inhibition turned out to be 19.2%.

With `CCc1nn2ncccc2c1-c1ccnc(NC2CC2)n1`, the inhibition was found to be 1.65%.

Consider `Cc1ccc(O)cc1Nc1ccnc2cc(-c3ccccn3)ccc12`, for which the inhibition turned out to be 96.9%.

The target in another assay is Tyrosine-protein kinase BTK (Homo sapiens) (UniProt Q06187). The following applies: at 0.1 µM.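 Note: values are averaged percent inhibition of BTK enzyme activity.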
Tyrosine-protein kinase BTK (Homo sapiens), sequence (Q06187 whole entry): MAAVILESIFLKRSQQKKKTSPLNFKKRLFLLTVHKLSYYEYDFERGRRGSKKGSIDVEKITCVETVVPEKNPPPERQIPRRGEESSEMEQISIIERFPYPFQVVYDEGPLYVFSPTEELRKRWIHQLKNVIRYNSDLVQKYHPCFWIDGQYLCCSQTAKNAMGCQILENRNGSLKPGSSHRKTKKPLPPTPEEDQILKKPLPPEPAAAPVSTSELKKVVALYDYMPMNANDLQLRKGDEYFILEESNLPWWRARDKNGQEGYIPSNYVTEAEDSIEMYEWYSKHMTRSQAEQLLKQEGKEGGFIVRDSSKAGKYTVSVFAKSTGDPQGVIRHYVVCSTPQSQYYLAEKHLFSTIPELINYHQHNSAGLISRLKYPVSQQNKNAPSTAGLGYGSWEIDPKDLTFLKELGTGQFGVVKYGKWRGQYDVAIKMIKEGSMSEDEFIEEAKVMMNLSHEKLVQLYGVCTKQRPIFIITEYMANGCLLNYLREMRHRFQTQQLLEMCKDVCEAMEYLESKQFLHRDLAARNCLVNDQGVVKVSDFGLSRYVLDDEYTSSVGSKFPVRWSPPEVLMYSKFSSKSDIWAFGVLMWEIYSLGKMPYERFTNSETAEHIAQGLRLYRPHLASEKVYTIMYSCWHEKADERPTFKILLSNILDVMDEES
Turning to `CNC(=O)c1cccc(C#Cc2cncnc2Nc2ccc(OCc3cccc(F)c3)c(Cl)c2)c1`, the inhibition is 2.52%.

Turning to `Fc1ccc(-c2cc(-c3c[nH]nc3-c3ccccn3)ccn2)cc1`, the inhibition was 0.31%.

For `CN1CCC(n2cnc(-c3ccc(F)cc3)c2-c2ccnc(Nc3ccccc3)n2)CC1`, the inhibition is -0.86%.

With `CCn1c(-c2nonc2N)nc2c(C#CC(C)(C)O)ncc(OC3CCNCC3)c21`, the inhibition came to 0.17%.

As for `COc1cccc(-c2c[nH]c3c(N/N=C/c4ccncc4)ncnc23)c1`, the inhibition came out at 0.88%.

As to `Cc1ccc2c(-c3ccnc(Nc4ccccc4)n3)c(-c3ccc(F)cc3)nn2n1`, the inhibition worked out at 2.84%.

Turning to `COC(=O)Nc1nc2ccc(Oc3ccc(NC(=O)Nc4cccc(Cl)c4)cc3)cc2[nH]1`, the inhibition is 0.06%.

Turning to `COc1ccc(-c2cc(-c3c[nH]nc3-c3ccccn3)ccn2)cc1`, the inhibition is 2.09%.

`COc1cc(/C=N/Nc2ncnc3[nH]ncc23)ccc1O`: the inhibition was found to be 1.57%.

For the molecule `[O-][S+]1CCN(Cc2ccc(-c3ccc4ncnc(Nc5ccc(OCc6cccc(F)c6)c(Cl)c5)c4c3)o2)CC1`, the inhibition was -0.42%.

As for `CCNC(=O)O[C@H]1CN[C@H](C#Cc2cc3ncnc(Nc4ccc(OCc5cccc(F)c5)c(Cl)c4)c3s2)C1`, the inhibition stood at 1.15%.

In the case of `CC1=C(C(=O)Nc2cc(Cl)c3[nH]ncc3c2)C(c2ccc(C(F)(F)F)cc2)CC(=O)N1` (stereo not drawn), the inhibition was -0.51%.

Regarding `c1ccc(-c2nc3n(c2-c2ccc4c(c2)OCO4)CCC3)nc1`, the inhibition was -0.42%.

With `CCOc1ccc2c(-c3ccnc(Nc4cccc(C(F)(F)F)c4)n3)cnn2n1`, the inhibition came to 0.07%.

`CCN1CCC(CC(=O)Nc2n[nH]c3nnc(-c4cccc(F)c4F)cc23)CC1`: the inhibition was 0.54%.

Consider `COc1ccc2[nH]c3c4[nH]c5ccc(OC)cc5c4c4c(c3c2c1)C(=O)NC4=O`, for which the inhibition is 0.07%.

On to `COc1ccc(-c2oc3ncnc(N)c3c2-c2ccc(NC(=O)Nc3cc(C(F)(F)F)ccc3F)cc2)cc1`, for which the inhibition amounted to 1.43%.

As for `Fc1cccc(COc2ccc(Nc3ncnc4sc(-c5ccco5)cc34)cc2Cl)c1`, the inhibition was -1.13%.

On to `COc1cc(N2CCN(C(C)C)CC2)ccc1Nc1nc(Nc2ccc(F)cc2C(N)=O)c2cc[nH]c2n1`, for which the inhibition was -0.63%.

As for `CN(C)CCOc1ccc(-c2nc(-c3ccncc3)c(-c3ccc4c(c3)CC/C4=N\O)[nH]2)cc1`, the inhibition amounted to 0.76%.

Take `NC(=O)c1sc(-n2cnc3ccc(C(F)(F)F)cc32)cc1OCc1ccccc1Br`: the inhibition was -0.59%.

`Nc1nc(-c2cccc(Cl)c2)c(-c2ccc3ncccc3n2)s1`: the inhibition is 0.83%.

For `CCCN1CCC(c2ccc(Nc3nc(Nc4cc(F)ccc4C(N)=O)c4cc[nH]c4n3)c(OC)c2)CC1`, the inhibition was -1.53%.

Take `CCn1cc(-c2ccnc3[nH]ccc23)c(-c2cccc(NC(=O)Nc3ccc(OCc4ccccc4)cc3)c2)n1`: the inhibition was determined as 0.34%.

For the molecule `NS(=O)(=O)c1ccc(Nc2ncc(-c3ccccc3)o2)cc1`, the inhibition worked out at 0%.

Take `CCCN(CCS(C)(=O)=O)Cc1ccc(-c2ccc3ncnc(Nc4ccc(OCc5cccc(F)c5)c(Cl)c4)c3c2)o1`: the inhibition was -0.01%.

In the case of `CCN(CC)S(=O)(=O)c1ccc(OC)c(Nc2ncc(-c3ccccc3)o2)c1`, the inhibition amounted to 2.59%.

In the case of `CS(=O)(=O)CCNCc1coc(-c2ccc3ncnc(Nc4ccc(OCc5ccccc5)cc4)c3c2)c1`, the inhibition was -0.04%.

In the case of `N#Cc1c(NC(=O)CN2CCOCC2)sc2c1CCCC2`, the inhibition was determined as 0.98%.

Take `COc1cccc(-n2ncc3c(N/N=C/c4ccc(F)cc4)ncnc32)c1`: the inhibition turned out to be 1.48%.

In the case of `O=C(O[C@H]1CN[C@H](C#Cc2cc3ncnc(Nc4ccc(Cc5ccccc5)cc4)c3s2)C1)N1CCOCC1`, the inhibition was -0.44%.

Turning to `COc1cc2c(cc1Nc1nc(Nc3ccsc3C(N)=O)c3cc[nH]c3n1)N(C(=O)CN(C)C)CCC2(C)C`, the inhibition was determined as 0.08%.

`CCc1nn2ncccc2c1-c1ccnc(NC2CC2)n1`: the inhibition was 0.24%.

On to `Cc1ccc(O)cc1Nc1ccnc2cc(-c3ccccn3)ccc12`, for which the inhibition is 4.79%.
